GLP-1R inv ag: acts as inverse agonist at human GLP-1 receptor | Potency, µM (doses to about 38.3 µM), inactives show top-dose activity change, negative = inhibition, hits mostly inhibitors | HEK293 GLP-1R CRE-luciferase, luminescence, 24 h; GLP-1R form is constitutively active | hit rate 1.6% among 410,000 | P43220; further: on the % scale 0 is the no-effect control and ±100 the full control effect; nearly all actives have a fitted effect of over 55% in size
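Cells are plated, allowed 12 hours at 37 deg C, then treated with compounds for 24 hr before luciferase detection reagent is added and luminescence is read after 12 min at room temperature. The HEK293 line carries constitutively active GLP-1R with a cAMP-responsive reporter.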
GLP-1R agonist: agonists of human GLP-1 receptor; P43220; HEK293 GLP-1R CRE-luciferase, luminescence, 4-6 h; cells express a hypersensitive GLP-1R form; Potency, µM (doses to about 45.6 µM), for inactives: at the top dose activation, hits mostly activators; hit rate 0.007% among 380,000; further: % of control where 0% means no effect
GLP1R cytotox: cytotoxic in the GLP-1 receptor inverse agonist counter-screen | HEK293 cAMP-luciferase reporter cells, luminescence, 24 h | Potency, µM (top dose mostly 38.3 µM), for the others: at the top dose activity change, negative = inhibition, most hits filed as inhibitors | hit rate 0.13% among 410,000 | AID 624418;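 further: loss of luciferase light is scored as toxicity; on the % scale 0 is the no-effect control and ±100 the full control effect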
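Here, cytotoxicity is scored as loss of luminescence. The MLSMR collection was tested on cells seeded in medium containing 10% Nu serum, with a 24 hr compound exposure preceded by 12 hours of culture.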
PTHR1 ag: agonists of human PTHR1 parathyroid hormone receptor | AID 743266 | hit rate 0.075% among 410,000 | HEK293 GP2 PTHR1 cells, GloSensor cAMP luminescence, 1 h | Potency, µM (doses to about 115 µM), without a hit: at the highest dose activation, actives largely listed as activators | Q03431; further: nearly all actives have a fitted effect of over 55% in size
Target sequence (Q03431 whole entry, looked up): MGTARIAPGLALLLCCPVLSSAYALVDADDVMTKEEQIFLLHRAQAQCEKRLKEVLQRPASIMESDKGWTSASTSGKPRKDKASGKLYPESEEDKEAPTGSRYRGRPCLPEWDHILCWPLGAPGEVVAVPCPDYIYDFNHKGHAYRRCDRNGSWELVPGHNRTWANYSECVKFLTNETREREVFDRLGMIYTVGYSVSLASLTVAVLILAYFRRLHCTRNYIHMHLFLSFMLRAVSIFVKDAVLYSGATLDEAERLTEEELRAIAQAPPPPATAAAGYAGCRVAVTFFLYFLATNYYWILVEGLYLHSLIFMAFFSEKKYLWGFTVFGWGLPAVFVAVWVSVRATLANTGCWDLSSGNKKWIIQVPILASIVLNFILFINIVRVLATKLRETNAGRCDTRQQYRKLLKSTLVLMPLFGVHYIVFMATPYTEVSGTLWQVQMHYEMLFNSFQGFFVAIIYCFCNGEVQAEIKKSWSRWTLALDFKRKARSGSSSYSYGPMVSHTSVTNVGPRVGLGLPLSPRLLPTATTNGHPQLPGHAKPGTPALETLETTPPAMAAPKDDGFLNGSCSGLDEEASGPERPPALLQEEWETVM
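HEK-293-derived GP2 cells expressing PTHR1 and a GloSensor cAMP reporter, 3,000/well, plated overnight, given luciferin plus IBMX (each 0.5 mM as added) for 1 h at 37 °C, then compound for 1 h at 37 °C. Luminescence was read after 15 min at room temperature.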
The depositor's hits bear a star; i = inactive; ? = inconclusive; · = no result shown; [ ] = dose if it differs, or a comment. Rows were chosen to be rich in hits. Some 1.7% of all compounds tested hit in one or more screens of this group. The call rests on the fitted dose curve; in most records, active means well fitted curve in the direction sought with a large enough effect; inconclusive means small, poorly fitted or top-dose-only effect, or another doubt; inactive means no such curve, though single readings can be large; an effect the other way counts as inactive or inconclusive. Potency means the concentration at half of the fitted maximal effect.

SMILES	GLP-1R inv ag	GLP-1R agonist	GLP1R cytotox	PTHR1 ag
CC1(c2ccccc2)O[C@@H]2C[C@H]3[C@@H]4CCC5=CC(=O)C=C[C@]5(C)[C@@]4(F)[C@@H](O)C[C@]3(C)[C@]2(C(=O)CO)O1 (stereo partly specified)	7.9µM*	4%	2%	i
CCN1C(=O)C(CC(=O)NCCc2ccccc2)N(NC(=O)c2ccc(Br)cc2)C1=S (stereo unspecified)	10µM*	-2%	-9%	-6%
CCCc1nc(SC)ncc1C(=O)N1CCN(c2ccc(Cl)cc2)CC1	?	·	2%	-18%
O=C1CC(c2ccccc2Oc2cccc(Cl)c2)C(n2cncn2)C(=O)C1C1NCCc2ccccc21 (stereo unspecified)	?	-1%	-10%	i
COc1cc(NS(=O)(=O)c2cc3c(cc2C)N(C)CCO3)cc(OC)c1OC	-5%	·	3%	-36%
CC(/C=C1\SC(=S)N(CCC(=O)Nc2cccc(C(=O)O)c2)C1=O)=C\c1ccccc1	11%	-1%	9%	-21%
CCOc1ccc2c(c1)c(N=NC(N)=S)c(O)n2C	-1%	-2%	?	-6%
NC(=O)C1CC2(NC(=O)NC2=O)c2cc(F)ccc2O1 (stereo unspecified)	·	6%	·	·
O=C(/C(=C(\O)c1ccccc1)c1nc2ccccc2[nH]1)c1ccccc1	10µM*	10%	?	-4%
O=C(CCNS(=O)(=O)c1ccccc1C(F)(F)F)NCCCSc1ccccc1	13µM*	10%	2%	-23%
CCOc1cc(CNCC(C)C)c(Cl)cc1OCC(=O)Nc1ccccc1	11µM*	15%	-7%	i
CC(C)(C)C1C/C(=C/c2ccccn2)C(=O)/C(=C/c2ccccn2)C1 (stereo unspecified)	?	1%	?	-32%
O=c1c2ccccc2sn1-c1ccccc1F	14µM*	-5%	10µM*	-32%
CN1CCN(C(CNC(=O)C(=O)Nc2ccc(Cl)cc2)c2cccnc2)CC1 (stereo unspecified)	4%	·	0%	i
COc1cc(Br)c(C[N+]2(CCOCCC3CCC4CC3C4(C)C)CCOCC2)cc1OC (stereo unspecified)	·	1%	·	·
CN(C)Cc1c(-c2ccc(Cl)cc2)nc2ccccn12	6%	12%	-3%	-10%
N#CC1(NC(=O)COC(=O)C23CC4CC(CC(O)(C4)C2)C3)CCCCC1	18%	-7%	2%	-23%
CC(NC1=CC(=O)c2cccnc2C1=O)C(O)c1ccccc1 (stereo unspecified)	?	-34%	11µM*	-28%
CN(C)CCNC(=O)c1cccc2nc3cccc(F)c3nc12	6.3µM*	-5%	-3%	-13%
O=C(Nc1cc(Cl)ccc1Oc1ccccc1)C1=COCCO1	?	7%	7%	-16%
Cc1ccc(CSCCC(=O)NCCC2=CCCCC2)cc1	?	-2%	-16%	-32%
C/C(=N\NC(=O)c1nnn(-c2nonc2N)c1-c1cccs1)c1ccc(O)cc1	7.9µM*	-2%	-21%	i
COc1ccc(-c2csc(N(CCCN(C)C)C(=O)c3ccc(C)cc3)n2)cc1	4µM*	2%	-22%	-22%
O=C(c1ccccc1Oc1ccccc1)N1CCN(c2ccccc2F)CC1	?	3%	10%	-20%
NC(=S)N=Nc1c(O)n(CC(=O)Nc2ccccc2)c2ccccc12	-6%	-4%	?	i
SMILES	GLP-1R inv ag	GLP-1R agonist	GLP1R cytotox	PTHR1 ag
CCNC(=O)c1c(O)c2ccccc2[nH]c1=O	10µM*	4%	136%	-3%[57.5 µM]
COc1ccccc1N1CCN(C(=O)c2c(C)oc3ncn(C)c(=O)c23)CC1	-1%	·	4%	-14%
S=C1SCN(Cc2ccco2)CN1Cc1ccco1	5.6µM*	0%	?	-10%
Cc1cccc(N(C(=O)c2nsc(Cl)c2Cl)C(C(=O)NC2CCCC2)c2ccc(O)cc2)c1C (stereo unspecified)	8.9µM*	-12%	-21%	i
Cc1cccc(-c2nc(Nc3cccc(O)c3)c3ccccc3n2)c1	6.3µM*	0%	-13%	-35%
COc1cc(-c2nc3ccc(C)cn3c2NCc2ccccc2)ccc1-c1cccc(Cl)c1	8.9µM*	5%	-3%	i
O=C(NC1CCN(Cc2ccccc2)CC1)c1cccc(S(=O)(=O)Nc2ccc(Br)cc2)c1	?	-4%	-11%	-39%
CCOc1ccc(Oc2ccc(Cl)cc2NC(=O)C2=COCCO2)cc1	10µM*	14%	12%	i
CN(C)c1nc(NCc2ccccc2)nc(N/N=C/c2ccc3c(c2)OCO3)n1	10µM*	1%	?	i
COc1cccc(/C=C/c2onc(C)c2S(=O)(=O)N2CCC(C(=O)N3CCC(C)CC3)CC2)c1	12%	·	-3%	-2%
O=C(c1ccc(OC2CCN(CCc3ccccc3)CC2)cc1)N1CCCC(CO)C1 (stereo unspecified)	1%	-3%	-9%	i
Cc1cccc(C)c1N1CCN(C(=O)c2ccc3c(c2)OCO3)CC1	10µM*	-2%	11%	-9%
O=C(CSc1nc2ccccc2n1CC(=O)Nc1ccc(F)cc1F)Nc1ccc(F)cc1	-28%	·	-2%	i
CN1/C(=C\C(=O)Nc2cccc(Cl)c2)C(C)(C)c2ccccc21	5µM*	11%	?	-89%
CCOC(=O)c1c(-c2ccccc2)oc2ccc(OC)cc12	?	11%	31%	i
CCCCN(CC)CCCNC(=O)Nc1sc2nc3n(c(=O)c2c1C)CCC(C)CC3 (stereo unspecified)	10µM*	·	-5%	-19%
Cc1oc(-c2ccccc2Cl)nc1CS(=O)(=O)CC(=O)NC(C)CCc1ccccc1 (stereo unspecified)	10µM*	-3%	-11%	-94%
CCc1ccc(NC(=O)c2ccc(CN3CC(=O)N4CCCCC4C3=O)cc2)cc1 (stereo unspecified)	-5%	·	-1%	i
CC(Sc1ccc(Cl)cc1)C(=O)NCC(c1ccco1)N1CCCCC1 (stereo unspecified)	11µM*	-5%	-4%	i
Cc1cccc2sc(N(CCCN(C)C)C(=O)c3ccc(C(=O)c4ccccc4)cc3)nc12	5µM*	4%	?	-11%
COc1ccccc1C(C[N+](=O)[O-])c1c(N)n(C)c(=O)n(C)c1=O (stereo unspecified)	2.8µM*	-11%	?	-33%
Cn1nc([N+](=O)[O-])nc1Sc1nnc(-c2ccccc2)o1	5.6µM*	-3%	?	i
